Screening results: PubChem BioAssay, The Scripps Research Institute Molecular Screening Center
MITF primary – blocks human microphthalmia-associated transcription factor; O75030; AlphaScreen MITF homodimerization, bead proximity signal; inhibition, % at 2.6 µM; hit rate 0.91% among 650,000; in the data active means inhibition above about 50%;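 further: 0% = vehicle wells with protein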
GPR151 activ – activates the human receptor GPR151; PathHunter beta-arrestin GPR151 cells, luminescence; activation, % at 11.2 µM; hit rate 1% among 650,000; AID 1508602; in the data active means activation above about 4.9%;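 further: 0% = median of compound wells and 100% = cells with positive control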
Target sequence (Q8TDV0 whole entry, looked up): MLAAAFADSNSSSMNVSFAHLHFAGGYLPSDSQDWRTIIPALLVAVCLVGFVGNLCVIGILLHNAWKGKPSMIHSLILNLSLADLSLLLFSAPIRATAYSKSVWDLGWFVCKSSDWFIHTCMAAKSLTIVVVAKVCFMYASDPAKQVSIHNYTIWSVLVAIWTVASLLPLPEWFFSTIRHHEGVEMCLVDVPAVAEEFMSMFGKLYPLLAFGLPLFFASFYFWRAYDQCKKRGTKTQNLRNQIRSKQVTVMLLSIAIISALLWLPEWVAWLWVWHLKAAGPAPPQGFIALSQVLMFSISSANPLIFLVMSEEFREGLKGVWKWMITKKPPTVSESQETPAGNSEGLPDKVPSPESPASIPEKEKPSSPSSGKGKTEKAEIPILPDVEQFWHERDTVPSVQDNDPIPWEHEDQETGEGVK
FBW7 activator – human FBW7 E3 ligase activation, primary screen; Q969H0; AlphaScreen FBW7–phospho-cyclin E peptide binding, activator screen; normalized activity (activation), % at 26.1 µM; hit rate 0.13% among 650,000; AID 1259310; in the data active means normalized activity above about 1.9%;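 further: purified mutant Fbw7 with reduced substrate affinity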
TEAD-YAP inh – TEAD-YAP interaction inhibition. HEK-TIYL cells, TEAD-Gal4/YAP UAS-luciferase luminescence. inhibition, % at 9.12 µM. hit rate 1.4% among 640,000. AID 1259422; in the data active means inhibition above about 32%;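 further: 0% = median of test compound wells and 100% = reference inhibitor wells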
* hit, by the source's call; . = no result shown. A selection: hits, their analogues and other compounds. The true share with any hit is near 3.5%.

SMILES	MITF primary	GPR151 activ	FBW7 activator	TEAD-YAP inh
O=C(CNCc1ccccc1)Nc1ccc(C(=O)N2CCCC2)cc1	6.6	-6.3	-0.1	43.7*
O=C(NCCCN1CCCC1=O)c1cc(COc2ccc3ncccc3c2)on1	-10.3	0.8	-0.1	36.9*
FC(F)(F)c1ccc(Cn2cnc3c(NC4CC4)nc(Nc4ccccc4)nc32)cc1	16.2	-0.6	0.2	35.3*
CCCNc1nc(Nc2ccc(-n3ccnc3)cc2)nc2c1ncn2-c1ccsc1	-7.6	-1.3	-0.2	50.9*
CCOc1cc(CN2CCN(Cc3ccco3)CC2)ccc1OC	45.1	1.3	-0.2	-12.4
COC(=O)c1ccccc1N(Cc1ccccc1)S(=O)(=O)c1ccc(OC)cc1	-0.9	-1.2	0.0	51.1*
O=C(c1ccc(-c2nnc(-c3ccccc3)o2)cc1)N1CCCCC1	-4.1	-9.6	-0.1	51.4*
COC(=O)CSCC(=O)Nc1nc2ccccc2s1	-4.8	-3.7	0.3	-5.3
CCCCOc1ccc(/C=C(/C#N)c2nc(-c3ccc(-c4ccccc4)cc3)cs2)cc1	13.7	0.8	0.1	-14.6
Oc1c(C(O)(C(F)(F)F)C(F)(F)F)ccc2cccnc12	47.0	-2.3	-0.2	48.8*
O=C(CSc1nnc2ccc(-c3ccc(F)cc3)nn12)NCc1ccccc1	9.4	-0.8	0.0	40.6*
COc1ccc(Cc2noc(-c3ccc([N+](=O)[O-])o3)n2)cc1OC	21.5	0.0	-0.1	66.7*
Oc1ccc(CCNc2ccnc(Nc3ccc(-n4ccnc4)cc3)n2)cc1	9.4	3.4	-0.2	43.4*
CCCCNc1nc2cc(OC)c(OC)cc2c2nc(-c3cccnc3)nn12	-7.0	0.0	-0.1	-13.7
Cc1cc(C)nc(Oc2ccc(N)cc2)n1	16.5	0.1	1.9*	52.4*
O=C(NCCOc1ccc(Cl)cc1)c1cccc(C(=O)NCCOc2ccc(Cl)cc2)c1	7.0	-0.3	-0.1	6.2
O=C1CC(c2ccc(S(=O)(=O)NCc3ccccc3Cl)cc2)CN1 (stereo not given)	2.9	-0.2	0.1	4.5
N#CC1=C(N)Oc2cc3ccccc3cc2C1c1cccnc1 (stereo not given)	9.9	-1.0	0.2	48.3*
O=C(C1CC1)N1CCc2cc(-c3csc(Nc4ccccc4)n3)ccc21	2.8	-0.8	-0.1	-27.3
COc1ccc(C(=O)N/N=C(\C)CC(=O)Nc2cccc3c2CCCC3)cc1OC	8.7	-0.6	0.1	32.0*
O=C1/C(=C/c2cccnc2)CCC/C1=C\c1cccnc1	-16.8	0.0	-0.1	86.8*
COc1ccc(CCn2c(C)cc(C(=O)CSc3nnc(C)s3)c2C)cc1	-2.3	0.4	-0.1	3.5
COc1cc(NC(=O)c2cccc([N+](=O)[O-])c2C)ccc1NC(=O)c1ccco1	7.5	0.8	-0.1	-19.6
NC1CCN(c2ccnc(NC(=O)Cc3ccc4c(c3)OCO4)c2)CC1	0.5	2.6	-0.6	6.7
c1ccc(Oc2cccc(Oc3cccc(Oc4cccc(Oc5ccccc5)c4)c3)c2)cc1	-4.2	0.8	0.4	-5.9
SMILES	MITF primary	GPR151 activ	FBW7 activator	TEAD-YAP inh
COc1ccc(CN2C(=O)CN=C2Nc2ccccc2)cc1	7.6	0.2	0.1	-15.1
CCCNc1nc(Nc2cnccn2)nc2c1ncn2C(C)C	5.4	2.8	-0.2	46.3*
Cc1cc(C(=O)COC(=O)c2n[nH]c3ccccc23)c(C)n1Cc1cccs1	-13.6	0.6	-0.2	74.2*
N#Cc1ccccc1NC(=O)Nc1cccc(O)c1	-2.2	2.5	-0.1	-16.1
COc1cc(NC(=O)c2cccc(N3CCN(Cc4ccc5c(c4)OCO5)CC3)n2)cc(OC)c1OC	5.3	2.0	0.0	36.6*
O=[N+]([O-])c1ccccc1S(=O)(=O)N1CCN(Cc2ccccc2)CC1	1.1	-1.0	-0.2	-11.1
COc1cc(Cc2nc3cc(C)c(C)cc3[nH]c2=O)cc(OC)c1OC	4.0	-0.6	0.1	54.6*
CCC(Sc1ccc2nnc(-c3ccccn3)n2n1)C(=O)OC (stereo not given)	14.7	2.1	7.2*	-13.7
COc1ccc(Nc2nc(N3CCCC3)c3ccccc3n2)cc1	-2.7	0.7	-0.2	37.2*
CC1CCN(C(=O)C2CCN(Cc3cccc4ccccc34)CC2)CC1	28.8	1.5	0.0	0.5
COc1cccc(C2C=C(c3ccc(C)cc3)Nc3nnnn32)c1 (stereo not given)	3.5	-0.4	0.0	32.1*
COc1ccccc1NC(=O)Nc1ccccc1-c1cnn(C)c1	-3.2	0.6	0.1	-13.0
COc1cccc2cc(C(=O)Nc3cccc(C)c3)c(=N)oc12	-0.9	-1.0	0.8	-39.7
CCCS(=O)(=O)N1CCN=C1SCc1ccccc1	-0.1	0.8	0.0	-4.4
O=C(CSc1nnc2ccc(-c3ccccc3)nn12)NCc1ccccc1	8.9	0.0	0.1	41.2*
COc1cccc(NC(=O)Cn2c(C)cc(=O)c3cccc(OC)c32)c1	6.0	3.3	0.7	48.9*
COc1cccc(NC2=C(Cl)C(=O)N(c3ccc(C)cc3)C2=O)c1	11.1	-1.3	-0.2	3.9
COc1ccc(S(=O)(=O)Nc2ccc3c(c2)CN(C(=O)c2ccccc2)CC3)cc1C	-7.7	-2.1	0.0	5.7
COc1ccc(CC(=O)Nc2cc(NC(=O)c3cccs3)ccc2C)cc1OC	17.4	-0.9	0.1	32.4*
Cc1cccc(NC(=S)NCc2ccco2)c1	-7.6	-0.5	0.0	-8.5
CCC(O)C1CCN(C(=O)c2cc(COc3ccc4ncccc4c3)on2)CC1 (stereo not given)	-2.3	0.6	0.1	49.5*
C=CC1=C(C)c2cc3[n-]c(cc4nc(cc5[n-]c(cc1n2)c(C)c5CCC(=O)O)C(CCC(=O)O)=C4C)c(C)c3C=C.[Zn+2]	25.8	-0.7	-0.3	.
O=[N+]([O-])c1cccc(/C=N/NC(=S)NCCN2CCOCC2)c1	1.9	0.4	0.0	8.1
O=C(c1ccccc1)n1c(=S)nc2ccccn21	14.4	-2.0	0.3	40.2*
CCc1ccc2c(c1)NC(=O)C2(C)Cc1cccc(C(=O)OC)c1 (stereo not given)	1.8	0.5	0.2	44.1*
SMILES	MITF primary	GPR151 activ	FBW7 activator	TEAD-YAP inh
CCCCOc1c(Cl)cc(C(=O)O)cc1OC	0.8	-0.2	0.0	3.5
O=C(c1ccccc1)N1CCCCC(Sc2ncnc3scc(-c4ccc(Cl)cc4)c23)C1=O (stereo not given)	18.8	1.1	0.2	-3.8
Cc1[nH]c(=O)[nH]c(=O)c1NC(=O)c1sc2nc3ccc(C(C)C)cc3cc2c1N	-2.4	0.6	-0.1	78.9*
CC(=O)Nc1sc2c(c1C(N)=O)CCN(C(C)=O)C2	14.9	0.8	0.2	3.5
CN1CCN(CC(=O)Nc2c(C(=O)C3CC3)oc3ccccc23)CC1	-1.4	0.6	0.0	-9.8
O=C(NCCc1nc(-c2ccccc2)cs1)c1cccc(C(=O)NCCc2nc(-c3ccccc3)cs2)c1	-3.3	0.8	-0.1	47.9*
Cc1ccc(Cl)c(NC(=O)C2CCN(c3nc(C)cc(C)n3)CC2)c1	5.7	1.8	0.0	-5.6
O=S(=O)(NCc1ccco1)c1ccc(F)cc1	1.1	0.8	0.3	1.2
COc1ccc(C(=O)/C=C\Nc2cccc(F)c2)cc1	13.8	-2.6	0.0	34.6*
O=C(CN1CCOCC1)N/N=C/c1cn(Cc2ccccc2Cl)c2ccccc12	11.3	-0.5	0.3	16.0
CCc1ccc(C(=O)C(C)OC(=O)c2cc[n+]([O-])cc2)cc1 (stereo not given)	-2.5	1.3	0.2	3.7
